Molecules are shown by their SMILES. Among all 69,000 compounds or so, about 8,600 (12%) showed an effect of 50% or more. The sample as a whole holds a higher share of strong results than the screen did.

For the experiment, the system named is Plasmodium berghei. Briefly: Screen against P. berghei liver stage (PbLuc), transformed with Luciferase, at 10uM. Type of experiment: functional, HepG2. To be noted: tested at 10 uM.
Take `Cc1[nH]nc(-c2ccc(F)cc2)c1CC(=O)NCC1CCOCC1`: the INHIBITION is given as 9.55%. The same measure for `Cc1cc(C(F)(F)F)cc(=O)n1Cc1nc(C(C)C)no1`: 23%; for `O=C(O)CC1COCCN1Cc1ccccc1-c1ccccc1` (centres undefined): -4.56%; for `CCc1cc(N2CCC(NC(=O)CCC3CCCO3)CC2)ncn1` (centres undefined): 37.6%. With `CCSc1ccc(C(=O)N2CCCC2C(=O)N2CCOCC2)cn1` (centres undefined), the INHIBITION is reported as 23.6%.

`c1ccc(CN2CCCC(CNc3ncnc4c3CCNCC4)C2)cc1` (centres undefined): the INHIBITION came out at 45%. The same measure for `Cc1ccc2c(c1)OC(C)CN2C(=O)Cc1ccc(C)nc1` (centres undefined): 59.1%; for `Cn1ccnc1CN1CCOC(C)(C(=O)N2CCOCC2)C1` (centres undefined): 35.2%; for `Cc1nc(-c2ccc(S(=O)(=O)N3CCC4(CC3)OCCO4)cc2)co1`: 48.4%.

Regarding `CC(=O)Nc1ncc(S(=O)(=O)Nc2ccc(C)cc2)s1`, the INHIBITION came out at 77.2%. For `CCn1cncc1CN(Cc1ccc(OC)cc1OC)CC1CCCO1` (centres undefined) the value was 41.2%. Regarding `COc1ccc(OC)c(C(C)Nc2ncnc3c2NC(=O)CN3)c1` (centres undefined), the INHIBITION turned out to be 24.2%.

As for `CCNc1cc2c(nn1)CCN(C(=O)C1Cc3ccccc3O1)C2` (centres undefined), the INHIBITION is on record as 18.6%. As to `COCCN(C)c1cnn(C)c(=O)c1Br`, the INHIBITION is recorded as 17.5%. With `Cc1nc(C)n(C2CCCN(C(=O)c3csc(C)n3)C2)n1` (centres undefined), the INHIBITION is listed as 14.4%. The same measure for `Cc1noc(C)c1C(=O)N1CCCCC1c1cc(C)n2ccnc2n1` (centres undefined): 30.4%; for `Cc1nn(C)c2c(N(C)Cc3ccco3)nc(C3CC3)nc12`: 19.7%; for `Cc1ccc(N2Cc3cnn(C)c3C(COCC3CC3)C2)nn1` (centres undefined): 24.6%.

Consider `Cc1cccc(CO[C@@H]2CC[C@H]3[C@H]2OCCN3Cc2ccsc2)n1`, for which the INHIBITION was determined as 16.6%.

Turning to `O=C(c1ccnnc1)N1CCC2(CC1)CCN(C(=O)c1cccnc1)C2`, the INHIBITION was 16.8%. Turning to `Cc1ccc(C(=O)N2CCC3(CC2)C(=O)NCCN3C)cc1O`, the INHIBITION is recorded as 4.64%. On to `CC(=O)N1CCN(CCNS(=O)(=O)c2ccc(F)c(F)c2)CC1`, for which the INHIBITION stood at -35.1%. As to `CC(C)N(C)Cc1nnc2n1CCN(Cc1ccncc1)CC2`, the INHIBITION is given as 1.28%. For `CN(C)CC(=O)N1CC2(CCN(Cc3ccccc3)C2)C1` the value was -2.35%; for `CCNC(=O)N1CCC(Nc2nccc(NCC)n2)CC1`, 20.4%. The same measure for `COc1ccccc1OCCCc1cc(C#N)ccn1`: 45.7%; for `Cc1nc(C2CCCN2C(=O)Cc2ccc(F)cc2)nc(O)c1C` (centres undefined): -10.5%. The same measure for `O=C1NC2(CCN(C(=O)c3ccc(Cl)cc3)CC2)CC1c1ccccc1` (centres undefined): 14%. For the compound `NC(=O)CSc1ccccc1NC(=O)C1CCCC1`, the INHIBITION was -53.6%. Consider `CN(C)CCn1c2c(ccc1=O)CC(NC(=O)NC1CCCC1)CC2` (centres undefined), for which the INHIBITION is listed as 39.5%. Consider `Cc1n[nH]c(C)c1C1CCCN1C(=O)NCC(=O)Nc1ccccc1` (centres undefined), for which the INHIBITION is 22%. For the compound `CC(C)C1CC(=O)Nc2c1cnn2Cc1ccco1` (centres undefined), the INHIBITION was 7.85%. Take `COc1cc(N2CCc3ncnc(-c4ccncc4)c3CC2)ncn1`: the INHIBITION is listed as 33%. For `Cn1cc(CN2CCCC3(CCN(Cc4cccnc4)C3=O)C2)cn1` (centres undefined), the INHIBITION is 43.2%.

For `N#Cc1ccc(F)c(CN2CCCCC2Cn2cccn2)c1` (centres undefined), the INHIBITION turned out to be -36.1%. The same measure for `N#Cc1c(Cl)nsc1NCCN1CCOCC1`: 39.9%. The same measure for `Cc1sc(Oc2ccccc2Cl)nc1C(=O)O`: 18.14%. The same measure for `Fc1cnc(N2CCO[C@H]3[C@H](OCCN4CCCC4)CC[C@@H]32)nc1`: 4.68%. In the case of `Cc1cc(C)n(CC(C)NC(=O)NCc2c(C)cc(C)[nH]c2=O)n1` (centres undefined), the INHIBITION turned out to be 50.8%. The same measure for `Cc1cc(N(C)Cc2ncc(-c3ccccc3C(=O)O)s2)ncn1`: 5.6045%; for `NC(=O)NC(=O)CCSCc1cc(F)cc2cccnc12`: -28.9%; for `OCCNc1nccc(-c2cn3nccc3nc2C2CCCCC2)n1`: 39.7%. For `CN(C)C(=O)Cn1c(C2CC2)c(CN2CCOCC2)c2cccnc21` the value was -13.2%; for `Cc1noc(-c2ccc(N(C)Cc3ccncc3C)nc2)n1`, -3.58%; for `Cc1nccn1-c1ccc(=O)n(CCNC(=O)c2ccncc2)n1`, 10.5%. As for `COCCC(=O)N1CC2(CCN(c3ccccc3)C2)C1`, the INHIBITION was 12.1%.

Turning to `CC(=O)N(C)CC(=O)Nc1cnc(-n2ccnc2C)nc1`, the INHIBITION was determined as 95.9%. For `Cc1cnc(CN(Cc2ccc(C#N)cc2F)C2CCN(C)C2)o1` (centres undefined), the INHIBITION came out at -40.7%. As for `CC1(C)Cc2ccccc2-c2nc(NCCCO)[nH]c(=O)c21`, the INHIBITION came out at 45.8%. The same measure for `CCOC(=O)C1CCN(c2cc(C(=O)N3CCOCC3)nc(C)n2)CC1`: 62.9%; for `Cc1cc(N2CCN(Cc3ccsc3)C(CCO)C2)nc(N)n1` (centres undefined): 50.5%. Regarding `Cc1nnc2n1CCN(C(C(=O)NC(C)C)c1ccccc1)C2` (centres undefined), the INHIBITION was found to be 15.2%. The same measure for `O=S(=O)(c1ccc(F)cc1)n1cc(Cl)cn1`: 51%; for `CN(Cc1ccco1)C(=O)CN1CCOC(Cn2cccn2)C1` (centres undefined): -53.5%; for `Cc1nc(CN2CCN(C(=O)c3ccc(=O)n(C)c3)CC2)cs1`: -15.9%. The same measure for `Cc1ccccc1C(CC(=O)N1CCc2sccc2C1)NC(N)=O` (centres undefined): 3.3%. `CC(C)NC(=O)N1CCN(C(=O)NC(C)C)CC2(CNC(=O)C2)C1`: the INHIBITION worked out at -2.17%.

As to `COc1cc2nc(C)n(CC(=O)NCC(C)C)c(=O)c2cc1OC`, the INHIBITION turned out to be 21.5%.

Regarding `Cc1csc(C(C)(C)NCCNS(C)(=O)=O)n1`, the INHIBITION turned out to be -1.75%. On to `CC(C)C(=O)NCC(=O)N1CCC2(CC1)c1ccccc1[C@@H](N)[C@@H]2O`, for which the INHIBITION came to -26.1%. Regarding `CNC(=O)c1cnc(/C=C/c2ccc(OC)c(O)c2)s1`, the INHIBITION amounted to 40.1%.

Take `Cc1cccc(CNc2cncc(-n3cccn3)n2)c1`: the INHIBITION was found to be 47.6%. The same measure for `CNC(=O)c1cccc(CCNC(=O)N2CCc3ccccc3C2)c1`: 3.73%. For the compound `COc1cccc(OC2CN(C(=O)c3sccc3C)C2)c1`, the INHIBITION was determined as -17.6%. The same measure for `Cc1ccccc1-n1cc(-c2ccnc(N[C@H](CO)C(C)C)n2)cn1`: 68.2%.

For the compound `Cc1ccc(-c2nc(CN3CCn4c(C)nnc4C3)cs2)o1`, the INHIBITION is reported as -31.8%. For `Cn1ncc(Cl)c1C(=O)N1CCC(c2nnsc2S(C)(=O)=O)CC1` the value was -9.2465%.

For the compound `CC(C)n1nc2c(cc1=O)CN(CCOc1ccc(C#N)cc1)CC2`, the INHIBITION is -7.94%.

Turning to `Fc1cnc(N2CCO[C@H]3CN(CC4CCCCC4)C[C@H]32)nc1`, the INHIBITION is given as 30.3%. For `O=C(CN1CCCC(c2noc(C3CC3)n2)C1)N1CCCC1` (centres undefined) the value was 15.6%. For `COc1ccc(C[C@H]2CN(C(=O)c3ccn(C)n3)CC[C@H]2OC)cc1` the value was -7.28%; for `CN(C)C(=O)[C@@H]1CCO[C@@H]2CCN(c3ncccn3)C[C@@H]21`, 8.85%.

On to `O=C1N(CCCc2ccccc2)CCCC1(O)CNCC1CCCCC1` (centres undefined), for which the INHIBITION came out at 39.5%. For `COc1c(C)cnc(CSc2nnc(N)s2)c1C`, the INHIBITION worked out at 28.6%. For `O=C(CC1CC1)N1CCC2(CC1)CN(c1ccsc1)C(=O)CO2` the value was 38.1%; for `CC(C)NC(=O)[C@H]1C[C@H]2CN(C(=O)NC(C)C)C[C@@H]1O2`, 24%; for `CN1CCCC(CCC(=O)NCCCn2ncc3ccccc32)C1` (centres undefined), 17%. For `COc1cccc(-c2ncc3c(n2)N(C)CCN(CCN(C)C)C3=O)c1` the value was 57.5%; for `CN1CCCN(C(=O)c2nc3c(n2C)CCN(c2ncccn2)C3)CC1`, 55.6%. On to `Cc1ccc(C)c(-n2cc(CN3CC[C@@H](O)C3)c(-c3ccccc3)n2)c1`, for which the INHIBITION turned out to be 39.9%. As to `Cc1nc(C2CCCN2C(=O)CC2CCCC2)ncc1C(N)=O` (centres undefined), the INHIBITION was found to be 17.1%. For `CCN(CC)CCNc1c(-c2ccccc2)c(=O)c1=O`, the INHIBITION is recorded as 4.07%. The same measure for `CCN1CCCCC1C(=O)N1CCc2onc(-c3ccc(Cl)cc3)c2C1` (centres undefined): 20.2%.

Turning to `COC(=O)CCc1c(C)nn(-c2nc(C)cc(=O)[nH]2)c1C`, the INHIBITION is listed as -12.6%. Regarding `CN(C)C(=O)CO[C@@H]1CC[C@H]2[C@H]1OCCN2c1ncccn1`, the INHIBITION amounted to 20.1%. The same measure for `O=C(NCCN1CCC(c2cccs2)CC1)Nc1cccs1`: 9.54%; for `Cc1nc(COC[C@@H]2CCC[C@@]23CNCCO3)cs1`: 48.9%. The same measure for `Cc1noc(C)c1CN(Cc1ccccc1)C(C)CN1CCOCC1` (centres undefined): 37.4%. For the compound `Cn1ccc(CN2CCC(COC3CCCC3)CC2)cc1=O`, the INHIBITION is 58%. The same measure for `CCNC(=O)c1ccoc1CN1c2ccccc2CC1C` (centres undefined): -3.19%. For `CCN(C)Cc1cccc(CNC(=O)NCCc2ccccn2)c1` the value was 51%; for `O=C1NC2(CCN(Cc3cccs3)CC2)CC1c1ccncc1` (centres undefined), 59.1%; for `Cc1cc(CNC(=O)CCN2CCN(c3ccccn3)CC2)c(C)o1`, 15.8%.

As to `Cc1ccccc1C(C)NC(=O)CSCC#N` (centres undefined), the INHIBITION is 31.9%. For `CC(C)(C)N1CCN(C(=O)Nc2cc(C(F)(F)F)c[nH]c2=O)CC1` the value was 33.3%; for `O=C([C@H]1C[C@H]2OCC[C@H]2N(CC2CCOCC2)C1)N1CCCC1`, 76.3%; for `Cc1csc(CN(C)C(=O)c2cccc(CCC(C)(C)O)c2)n1`, 34.9%. In the case of `O=C(OCc1ccccc1)N1CC[C@H]2CC(CO)O[C@@H]2C1` (some centres undefined), the INHIBITION worked out at 78.3%. For `COC1CCN(c2ccc(F)cc2CN(C)C(C)C(N)=O)CC1` (centres undefined) the value was 7.3%; for `COCCCNC(=O)c1cc(-c2cnc(N(C)C)nc2)cn1CC1CC1`, -22.1%; for `CCO[C@@H]1CC[C@H]2[C@H]1OCCN2C(=O)c1nn(C)c2ccccc12`, 22.6%. The same measure for `CCCC(=O)N(CCCN1CCOCC1)c1nc2c(C)ccc(Cl)c2s1`: 42.7%; for `CN1CCC2(CC1)C(=O)N(CC1CC1)c1ccccc12`: 14.1%. The same measure for `CC(C)(NCCOc1ccc(CC#N)cc1)c1nccs1`: -6.34%.
